Experimental findings from PubChem BioAssay (NCATS) are described below.

The structures appear in SMILES notation. Results filed as inconclusive are left out. Active and inactive are the calls of the source. Unless noted, the call rests on the fitted dose curve; in most records, active means well fitted curve in the direction sought with a large enough effect; inconclusive means small, poorly fitted or top-dose-only effect, or another doubt; inactive means no such curve, though single readings can be large; an effect the other way counts as inactive or inconclusive.

One experiment deals with Alpha-galactosidase (Coffea arabica) (UniProt Q42656). As to the kind of experiment: Counterscreen for Glucocerebrosidase Inhibitors: qHTS Assay for Coffee Bean alpha-Galactosidase at pH 5.9 (AID 998).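 Further: plate controls were uninhibited enzyme for no effect and no-enzyme basal signal for full effect.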 To be noted: coffee bean alpha-galactosidase enzyme assay; series mostly up to 76.9 µM; activity, negative = inhibition: at the top concentration. Put shortly: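 Enzyme 2 nM + cpd (0.7 nM–77 uM titration) + 4-MU-alpha-Gal 80 uM, pH 5.9 citrate/Tween-20, RT 20 min, NaOH/glycine stop pH 10, fluor 365/440. Normalized to no-enzyme and full-activity controls; Hill-fit AC50.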
Chain of Alpha-galactosidase (Coffea arabica) (Q42656 whole entry, looked up): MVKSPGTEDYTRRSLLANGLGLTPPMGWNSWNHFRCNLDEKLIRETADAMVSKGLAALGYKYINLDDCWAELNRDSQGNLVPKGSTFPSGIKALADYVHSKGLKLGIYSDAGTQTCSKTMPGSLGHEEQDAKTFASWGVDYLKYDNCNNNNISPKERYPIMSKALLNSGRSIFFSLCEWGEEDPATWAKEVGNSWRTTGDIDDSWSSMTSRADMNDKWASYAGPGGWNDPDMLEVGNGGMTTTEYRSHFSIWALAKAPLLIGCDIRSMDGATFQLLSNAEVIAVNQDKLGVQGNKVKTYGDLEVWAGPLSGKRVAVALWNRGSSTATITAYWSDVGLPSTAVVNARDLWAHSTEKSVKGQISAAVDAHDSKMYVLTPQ
On the technique in general: Counterscreens check selectivity or assay interference.
For `CC(=O)[C@H]1CC[C@H]2[C@@H]3CCC4=CC(=O)CC[C@]4(C)[C@H]3CC[C@]12C`, the “activity, negative = inhibition” value is -1.05% (inactive).
For `O=S(=O)(c1cccc2c(Cl)cccc12)N1CCCNCC1`, the “activity, negative = inhibition” value is 2.29% (inactive).
As for `O=S(=O)(c1cccc2c(I)cccc12)N1CCCNCC1`, the “activity, negative = inhibition” value was -1.28% (inactive).
As to `C[N+]1(CCCCC[N+]2(C)CCCC2)CCCC1`, the “activity, negative = inhibition” value was -1.25% (inactive).
Regarding `NC(N)=NCc1cccc(I)c1`, the “activity, negative = inhibition” value is -2.54% (inactive).
Turning to `CC(C)COC(=O)OCN1C(=O)CN(CCN2CC(=O)N(COC(=O)OCC(C)C)C(=O)C2)CC1=O`, the “activity, negative = inhibition” value was -1.17% (inactive).
The same measure, in the same setting: the figure for `COc1ccc(/C=C/C(=O)Nc2ccccc2C(=O)O)cc1OC` is -5.06% (inactive); for `CN(C)CCCN1c2ccccc2CCc2ccccc21` it is -5.54% (inactive).

Tested on in another experiment: not listed separately
Put plainly: Validation screen for inhibitors of Lassa infection (AID 463096; calls by dose curve; further: potency means the concentration at half of the fitted maximal effect; on activity change, negative = inhibition: on the % scale 0 is the no-effect control and ±100 the full control effect). To be noted: Lassa virus infection, cell-based; series mostly up to 46.1 µM; activity change, negative = inhibition: at the top concentration.
Consider `CC(=O)[C@H]1CC[C@H]2[C@@H]3CCC4=CC(=O)CC[C@]4(C)[C@H]3CC[C@]12C`, for which the “activity change, negative = inhibition” value was -12.4% (inactive).
`O=S(=O)(c1cccc2c(Cl)cccc12)N1CCCNCC1`: the “activity change, negative = inhibition” value is -32.7% (inactive).
For the compound `COc1ccc(CCN(C)CCCC(C#N)(c2ccc(OC)c(OC)c2)C(C)C)cc1OC` (configuration not stated), the compound was called inactive.
Turning to `O=S(=O)(c1cccc2c(I)cccc12)N1CCCNCC1`, the “activity change, negative = inhibition” value was -6.49% (inactive).
For the compound `C[N+]1(CCCCC[N+]2(C)CCCC2)CCCC1`, the “activity change, negative = inhibition” value is 34.3% (inactive).
Take `NC(N)=NCc1cccc(I)c1`: the “activity change, negative = inhibition” value was 1.47% (inactive).
Consider `CC(C)COC(=O)OCN1C(=O)CN(CCN2CC(=O)N(COC(=O)OCC(C)C)C(=O)C2)CC1=O`, for which the “activity change, negative = inhibition” value is 0.376% (inactive).
Same read-out and setting: with `CN(C)CCC(c1ccc(Br)cc1)c1ccccn1` (configuration not stated) the figure was -32.2% (inactive).
Turning to `COc1ccc(/C=C/C(=O)Nc2ccccc2C(=O)O)cc1OC`, the Potency is 2820 nM (active).

Tested on in the next experiment: not listed separately
As to the kind of experiment: Inducers of the Endoplasmic Reticulum Stress Response (ERSR) in human glioma: Validation (AID 504836). Further: 0% is about no effect. To be noted: human glioma cells, ER stress response reporter; series mostly up to 38.3 µM; activation: at the top concentration. An outline of the steps:
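Stably transfected U87-MG glioma cells carrying a GRP78-based luciferase sensor; 16 h compound incubation. Luminescence end-point read 10 min after Bright-Glo addition at room temperature.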
On to `CC(=O)[C@H]1CC[C@H]2[C@@H]3CCC4=CC(=O)CC[C@]4(C)[C@H]3CC[C@]12C`, for which the “activation” value is -1.18% (inactive).
On to `Clc1ccc2c(c1)N=C(N1CCNCC1)c1ccccc1N2`, for which the “activation” value was -0.443% (inactive).
Take `O=S(=O)(c1cccc2c(Cl)cccc12)N1CCCNCC1`: the “activation” value is -1.84% (inactive).
Take `O=S(=O)(c1cccc2c(I)cccc12)N1CCCNCC1`: the “activation” value is 4.06% (inactive).
Take `C[N+]1(CCCCC[N+]2(C)CCCC2)CCCC1`: the “activation” value is 2.07% (inactive).
On the same count and under the same terms, the figure for `NC(N)=NCc1cccc(I)c1` is -1.16% (inactive).
Regarding `CC(=O)O[C@H]1Cc2ccccc2N(C(N)=O)c2ccccc21`, the “activation” value was -4.79% (inactive).
The same measure, in the same setting: with `CC(C)COC(=O)OCN1C(=O)CN(CCN2CC(=O)N(COC(=O)OCC(C)C)C(=O)C2)CC1=O` the figure was -3.18% (inactive); with `CN(C)CCC(c1ccc(Br)cc1)c1ccccn1` (configuration not stated), -2.13% (inactive); with `COc1ccc(/C=C/C(=O)Nc2ccccc2C(=O)O)cc1OC`, -11.5% (inactive).
